Measured values reported in PubChem BioAssay (Tox21).
Values joined by “and” are separate entries in the source; they are usually repeats but may differ in a detail not shown here. Identical values can stand only once. Records with an inconclusive call do not appear. Entries that show only a call come without a potency. More than one record can exist for a structure, and the calls need not agree. Active and inactive are the calls of the source. Calls come from the whole dose curve; as a rule, active = well fitted activation curve with a large enough effect in the repeat runs; inconclusive = weak or mixed curves, or effect the other way; inactive = no such curve, though single readings can be large or run the other way.

assay: qHTS assay to identify small molecule agonists of the retinoic acid receptor (RAR) signaling pathway (AID 1159553); conditions: C3RL4 RARE luciferase reporter, agonist, 6 h; series mostly up to 73.3 µM; activation: at the top concentration
Text: National Center for Advancing Translational Sciences [NCATS] NIH Chemical Genomics Center [NCGC] U.S. Environmental Protection Agency [EPA] National Institutes of Environmental Health Sciences [NIEHS] National Toxicology Program [NTP] Assay overview: All-trans Retinoic acid (atRA) is the potent natural metabolite of retinol and plays an important role in normal embryonic development and maintenance of cellular phenotype in adult animals. atRA is the activating ligand for the retinoic acid receptors (RARs) which form heterodimers with retinoid X receptors (RXRs) on the retinoic acid response element (RARE). Through activation of the RAR/RXRs nuclear receptors, atRA regulates the transcription of a large number of protein-coding genes and regulatory RNAs. Intracellular levels of atRA are controlled by the retinol signaling pathway (RSP) that regulates the biosynthesis and catabolism of atRA to maintain physiological levels. Chemicals that interfere with the RSP can cause abnormal intracellular levels of atRA and therefore are potential developmental toxicants. To assess compounds for the potential adverse effect on embryonic development through interfering with retinol signaling, a cell-based RARE luciferase reporter gene assay was used. C3RL4 cell line (OARSA/CFSAN/FDA, Laurel, MD) was used to screen Tox21 10K compound library for identifying activators of the RSP.
Assay Protocol Summary: C3RL4 cells were seeded at 1,000/well in 5 uL of assay medium into white solid 1,536-well tissue culture plates (Greiner Bio-One North America Inc. Monroe, NC) using a Multidrop Combi (Thermo Scientific, Waltham, MA) dispenser. After incubation at 37 C and 5% CO2 for an overnight, 23 nL of compounds dissolved in DMSO, positive control or DMSO only were transferred by a Pintool station (Kalypsys, San Diego, CA). After 6 hr incubation at 37 C and 5% CO2, 5 uL of Amplite Luciferase reagent (AAT Bioquest Inc. Sunnyvale, CA) was added to each assay plate using a Flying Reagent Dispenser (FRD) (Aurora Discovery, San Diego, CA). Luminescence was quantified on a ViewLux plate reader (PerkinElmer, Waltham, MA) after 30 min incubation at room temperature.
Potency is the fitted concentration of half-maximal effect.

Row | SMILES | Potency | activation
1 | CC(C)=CCCC(C)CCO (stereo not given) | inactive | 
2 | CCCCC(CC)COC(=O)c1ccc(N(C)C)cc1 (stereo not given) | inactive | 
3 | O=C(/C=C/c1ccccc1)OCc1ccccc1 | 30.6 µM (active) and 29.8 µM (active) | 
4 | CCC(C)CO (stereo not given) | inactive | 
5 | Nc1ccc(Nc2ccccc2)cc1 | inactive | 
6 | CC(C)(C)NC(=O)[C@H]1CC[C@H]2[C@@H]3CC[C@H]4NC(=O)C=C[C@]4(C)[C@H]3CC[C@]12C | inactive | 
7 | C/C=C/C(=O)O | inactive | 
8 | CC(CCC(=O)O)(c1ccc(O)cc1)c1ccc(O)cc1 | inactive | 
9 | Cc1ncc[nH]1 | inactive | 
10 | NNc1ccc(C(=O)O)cc1 | 43.9 nM (active) and 24.6 µM (active) | 
11 | CC(C(=O)O)c1cccc(C(=O)c2ccccc2)c1 (stereo not given) | inactive | 
12 | OCCO | inactive | 
13 | Clc1nc(Cl)c(Cl)c(Cl)c1Cl | inactive | 
14 | O=C(c1ccccc1)c1ccc(O)cc1O |  | 10.9% (inactive)
15 | COc1cccc2c1C(=O)c1c(O)c3c(c(O)c1C2=O)C[C@@](O)(C(=O)CO)C[C@@H]3O[C@H]1C[C@H](N)[C@H](O)[C@H](C)O1 | inactive | 
16 | O=C=Nc1ccc(Cc2ccc(N=C=O)cc2)cc1 | inactive | 
17 | CN1C(C(=O)Nc2ccccn2)=C(O)c2ccccc2S1(=O)=O |  | 2.63% (inactive)
18 | c1cc(-c2ccncc2)ccn1 | inactive | 
19 | O=C(/C=C/C=C/c1ccc2c(c1)OCO2)N1CCCCC1 | 3.86 µM (active) and 1.93 µM (active) | 
20 | Cc1cccc(C(=O)O)c1 | inactive | 

Row | SMILES | Potency | activation
21 | COc1ccc(C(=O)CC(=O)c2ccc(C(C)(C)C)cc2)cc1 | 58.7 µM (active) and inactive | 
22 | Cc1ccc(C)c(O)c1C | inactive | 
23 | Cc1c(OCC(F)(F)F)ccnc1CS(=O)c1nc2ccccc2[nH]1 (stereo not given) | 34.4 µM (active) and 26.6 µM (active) | 
24 | O=P(O)(O)O | inactive | 
25 | CC(C)Oc1ccc2c(=O)c(-c3ccccc3)coc2c1 | 335 nM (active) | 
26 | COc1cc([C@@H]2c3cc4c(cc3[C@H](O)[C@H]3COC(=O)[C@H]23)OCO4)cc(OC)c1OC |  | -8.32% (inactive)
27 | C[Si](C)(C)O[Si](C)(C)C | inactive | 
28 | O=Cc1ccccc1O | inactive | 
29 | CC(C)CC(C)(O)C#CC(C)(O)CC(C)C (stereo not given) | inactive | 
30 | CN(C)CCN(Cc1cccs1)c1ccccn1 | inactive | 
31 | CC(=O)c1ccccn1 |  | 4.54% (inactive)
32 | C[C@]12CCC(=O)C=C1CC[C@@H]1[C@@H]2C(=O)C[C@@]2(C)[C@H]1CC[C@]2(O)C(=O)CO |  | -0.0655% (inactive)
33 | CCCCCCCCCC(=O)OC | inactive | 
34 | CC(=O)C1(C)CC2=C(CCCC2(C)C)CC1C (stereo not given) | inactive | 
35 | Cc1cc2nc3c(=O)[nH]c(=O)nc-3n(C[C@H](O)[C@H](O)[C@H](O)CO)c2cc1C | inactive | 
36 | O=C(Nc1ccc(Cl)cc1)Nc1ccc(Cl)c(Cl)c1 | 3.06 µM (active) and 3.35 µM (active) | 
37 | Cn1cnc([N+](=O)[O-])c1Sc1ncnc2nc[nH]c12 | inactive | 
38 | CCCCNS(=O)(=O)c1ccccc1 | inactive | 
39 | OC1CCCCCCCCCCC1 | inactive | 
40 | O=C(O)c1ccccc1Nc1cccc(C(F)(F)F)c1 | inactive | 
